In the library only some 10% were active in any assay of this set; here they are far more common.
MmCpn inh: inhibitors of Methanococcus maripaludis chaperonin TRiC (MmCpn); purified Mm-Cpn ATPase, ADP Transcreener TR-FRET; Potency, µM (doses to about 76.9 µM), without a hit: top-dose activity, negative = inhibition, actives largely listed as inhibitors; hit rate 0.031% among 330,000; further: potency means the concentration at half of the fitted maximal effect; nearly all actives have a fitted effect of over 80% in size
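Purified archaeal chaperonin (25 nM final) was preincubated with compound for 10 min at 37°C, then ATP (10 uM final) was added for 30 min at 37°C in Tris pH 7.4/KCl/MgCl2/DTT buffer. ADP was quantified by HTRF Transcreener TR-FRET.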
VDR inhibitor: blocks the human vitamin D receptor | P11473 | VDR-SRC2-3 peptide fluorescence polarization, 2 h | Potency, µM, for inactives: max response, negative = inhibition, most hits filed as inhibitors | hit rate 0.93% among 400,000 | AID 504847; further: potency means the concentration at half of the fitted maximal effect
Target sequence (P11473 whole entry, looked up): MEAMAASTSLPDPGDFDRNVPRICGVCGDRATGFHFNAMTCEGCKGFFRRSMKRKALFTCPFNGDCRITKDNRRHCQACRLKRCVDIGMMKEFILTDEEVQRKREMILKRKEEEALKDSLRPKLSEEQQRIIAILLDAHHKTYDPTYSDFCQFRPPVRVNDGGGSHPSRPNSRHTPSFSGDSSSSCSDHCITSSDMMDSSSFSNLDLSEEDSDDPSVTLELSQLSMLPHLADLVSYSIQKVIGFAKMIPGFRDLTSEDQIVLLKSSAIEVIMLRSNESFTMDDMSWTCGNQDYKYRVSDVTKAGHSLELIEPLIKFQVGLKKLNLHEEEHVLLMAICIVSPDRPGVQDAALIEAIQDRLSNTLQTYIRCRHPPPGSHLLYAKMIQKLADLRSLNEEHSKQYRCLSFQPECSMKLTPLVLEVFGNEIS
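FP read-out; VDR + SRC2-3 coactivator peptide; 23 nl compound by pintool; 2 h RT incubation; reagents held at 4 deg C, protected from light.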
G9a inh: blocks human histone lysine methyltransferase G9a | Q96KQ7 | Potency, µM (highest dose often 102 µM), without a hit: at the top dose activity, negative = inhibition, actives largely listed as inhibitors | G9a H3K9 monomethylation, AlphaScreen, 2 h | AID 504332 | hit rate 8.8% among 350,000; further: potency means the concentration at half of the fitted maximal effect; nearly all actives have a fitted effect of over 75% in size
Target sequence (Q96KQ7 913-1193 limits assumed): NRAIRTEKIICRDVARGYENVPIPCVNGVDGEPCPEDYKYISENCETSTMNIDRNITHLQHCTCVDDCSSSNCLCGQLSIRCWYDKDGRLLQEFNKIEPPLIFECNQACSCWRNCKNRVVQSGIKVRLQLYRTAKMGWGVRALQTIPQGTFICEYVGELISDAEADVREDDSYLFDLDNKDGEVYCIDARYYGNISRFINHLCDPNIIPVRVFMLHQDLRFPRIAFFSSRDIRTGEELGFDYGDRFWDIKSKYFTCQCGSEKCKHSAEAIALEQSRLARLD
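Quantitative HTS format: methyltransferase activity on a biotin-tagged H3K9 peptide is measured by AlphaScreen, using a rabbit anti-monomethyl-H3K9 antibody with streptavidin donor and anti-IgG acceptor beads. Final levels are 20 nM enzyme, 500 nM peptide, 20 uM SAM; 2 h RT.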
Sfp inh: Sfp phosphopantetheinyl transferase inhibition | Q9F4F7 | hit rate 3.5% among 310,000 | Potency, µM, for the others: largest response in the series, negative = inhibition, hits mostly inhibitors | Biochemical Sfp PPTase activity, qHTS;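 further: the enzyme is Sfp with the accession as filed and its product quenches rhodamine fluorescence; potency means the concentration at half of the fitted maximal effect; 0% = enzyme reaction without inhibitor and -100% = no enzyme wells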
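After 15 min at room temperature with compound, 15 nM Sfp received 5 uM rhodamine-CoA plus 12.5 uM BHQ-2-ybbR (50 mM Hepes pH 7.6, 10 mM MgCl2). Rate came from the fluorescence difference over 30 min, ex 525/em 598 nm.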
CCT modulator: changes cytosolic chaperonin activity. AID 651819. activity change, % (test concentration not listed), hits read low. purified chaperonin ATPase assay, HTRF ADP detection, 30 min. hit rate 0.3% among 360,000; in the data active means activity change below about -30%
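First, chaperonin was dispensed at 40 nM or 20 nM final depending on batch activity. Next, compounds were pinned at 76 uM and ATP added at 10 uM. After 30 min at 37 °C, ADP detection reagents ran 30 min at ambient temperature.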
PLK1 PBD inh: PLK1 (human) polo-box domain binding inhibition | P53350 | Plk1 PBD binding of FITC phosphopeptide, fluorescence polarization | Potency, µM, for the others: max response, negative = inhibition, most hits filed as inhibitors | hit rate 2.8% among 360,000; further: potency means the concentration at half of the fitted maximal effect; series mostly up to about 57 µM; nearly all actives have a fitted effect of over 65% in size
TbPYK inh: Trypanosoma brucei pyruvate kinase inhibition, cherry-pick confirmation | shares compounds with PLK1 PBD inh | recombinant TbPYK, Kinase-Glo ATP luminescence | Potency, µM (doses to about 76.9 µM), without a hit: at the top dose activity change, negative = inhibition, hits mostly inhibitors | hit rate 67% among 890; further: potency means the concentration at half of the fitted maximal effect; nearly all actives have a fitted effect of over 70% in size
TbPYK ADP-Glo: orthogonal confirmation of Trypanosoma brucei pyruvate kinase inhibitors | shares compounds with PLK1 PBD inh | recombinant TbPYK, ADP-Glo luminescence, 60 min | Potency, µM (doses to about 76.9 µM), for the others: at the top dose activity change, negative = inhibition, hits mostly inhibitors | hit rate 62% among 890 | AID 720584; further: potency means the concentration at half of the fitted maximal effect; nearly all actives have a fitted effect of over 75% in size
* marks the source's active call; other numbers are inactive results; ? = inconclusive; . = no result shown; [ ] = remark or other dose. Unless noted, the call rests on the fitted dose curve; in most records, active means well fitted curve in the direction sought with a large enough effect; inconclusive means small, poorly fitted or top-dose-only effect, or another doubt; inactive means no such curve, though single readings can be large; an effect the other way counts as inactive or inconclusive. Unless noted, on the % scale 0 is the no-effect control and ±100 the full control effect.

SMILES	MmCpn inh	VDR inhibitor	G9a inh	Sfp inh	CCT modulator	PLK1 PBD inh	TbPYK inh	TbPYK ADP-Glo
COc1ccc(CCC(=O)NCc2nc3cccnc3n2Cc2cccc(OC)c2)cc1	.	3%	9%[59 µM]	.	.	.	.	.
COc1ccc2[nH]cc(CCNC(=O)CCC3CCCCC3)c2c1	2%	3%	-19%	10%	0	-6%	.	.
O=C(c1noc2c1CCCCC2)N1CCN(c2cccc(C(F)(F)F)c2)CC1	.	-3%	-2%[59 µM]	.	.	.	.	.
CCOC(=O)CNC(=O)CSc1nnc(-c2ccco2)n1Cc1ccco1	-9%	6%	28µM*	-8%	-1	-5%	3.5µM*	14µM*
O=C1Nc2ccccc2C(=O)C1(Cl)Cc1ccccc1 (stereo not given)	2%	28µM*	?	18µM*	0	1.2µM*	3.2µM*	13µM*
Cc1ccc(/C=C/C(=O)N2CCN(S(=O)(=O)c3ccc(C)c(C)c3)CC2)o1	-2%	?	2.8µM*	18µM*	-3	24µM*	13µM*	16µM*
Cc1nc2ccc(NC(=O)c3cc(S(=O)(=O)N(C)c4ccccc4)ccc3Cl)cc2s1	-3%	-14%	-2%[59 µM]	9%	-2	17%	.	.
Cc1[nH]c(=O)c(C#N)c(C)c1CCC(=O)NCc1ccc(Cl)cc1	0%	-2%	2%[2.33 µM]	5%	1	-17%	.	.
c1ccc(-c2csc(NC3=NCCCCC3)n2)cc1	0%	-11%	14%[59 µM]	0%	-3	-5%	.	.
N#Cc1ccc(N=c2ssnc2Cl)cc1	-2%	14µM*	?	8.9µM*	-2	1.3µM*	7.1µM*	7.9µM*
CCn1c(=O)c2sccc2n2c(CCC(=O)N3CCN(c4ccccc4OC)CC3)nnc12	.	-2%	-26%[59 µM]	.	.	.	.	.
N#Cc1c(-c2ccccc2)no[n+]1[O-]	.	.	22%[12.7 µM]	4%	.	.	.	.
C[C@H](N)C(=O)N[C@@H](Cc1ccc(F)cc1)C(=O)N[C@@H](CCCN=C(N)N)C(=O)N[C@@H](CC1CCCCC1)C(=O)N[C@@H](CCCCN=C(N)N)C(=O)N[C@@H](Cc1ccc(O)cc1)C(N)=O	.	7%	.	-2%	.	.	.	.
CC(=S)/C=C1\Sc2ccccc2N1C	-1%	?	?	45µM*	-3	27µM*	?	14µM*
COCCNC(=O)c1ccc(-c2nc(CN3CCc4ccccc43)c(C)o2)cc1	.	11%	-24%[59 µM]	.	.	.	.	.
Cn1c(=O)c2c(nc(SCC(=O)O)n2Cc2cc3c(cc2Cl)OCO3)n(C)c1=O	-1%	-5%	?	56µM*	-1	-6%	2µM*	4µM*
O=C1c2sc3nc4n(c(=O)c3c2CCC1Br)CCCCC4 (stereo not given)	-3%	?	4%[0.501 µM]	20µM*	-3	-1%	4µM*	5.6µM*
COc1ccc(NC(=S)Nc2ccccc2OC)c(OC)c1	0%	4%	-16%[59 µM]	?	-2	-18%	.	.
CCOC(=O)CN(C(=O)CSc1nnc(-c2ccncc2)n1CCCOC)c1ccccc1	-1%	-3%	-43%[59 µM]	16%	0	-2%	.	.
O=C(NCc1ccccc1)C(=O)NCC(c1ccco1)S(=O)(=O)c1ccccc1 (stereo not given)	.	5%	-42%[59 µM]	.	.	.	.	.
CC(=O)C(Sc1nn(C)c(=S)s1)C(=O)Nc1ccccc1 (stereo not given)	-5%	79µM*	3.5µM*	40µM*	-1	27µM*	20µM*	28µM*
CC(=O)N1CCN(C(=O)c2ccc(-c3ccccc3Cl)o2)CC1	0%	-26%	3%[12.7 µM]	.	-6	-9%	.	.
COc1cc(N2C(=O)C=CC2=O)c(OC)cc1Cl	2%	28µM*	2.5µM*	3.5µM*	-1	3µM*	4.5µM*	7.1µM*
Cc1ccc(N2CCN(/N=C/c3sccc3C)CC2)cc1	1%	2%	-22%[59 µM]	11%	0	-7%	.	.
Cc1cc(C)nc(N(C#N)Cc2ccccc2Cl)n1	-21%	2%	12%	2%	1	3%	.	.
SMILES	MmCpn inh	VDR inhibitor	G9a inh	Sfp inh	CCT modulator	PLK1 PBD inh	TbPYK inh	TbPYK ADP-Glo
COc1cccc(/C=C2\C(=O)C(=O)c3ccccc32)c1	-4%	89µM*	50µM*	-16%	-2	0.79µM*	32µM*	?
Oc1ccc(N2CCN(c3nc(-c4cccs4)nc4ccccc34)CC2)cc1	1%	-3%	.	?	1	0%	?	35µM*
O=c1c2[nH]c3ccccc3c2ncn1C1CCCCC1	-1%	-26%	-20%[59 µM]	19%	-4	-8%	.	.
Cc1ccc(-n2c(Cc3ccccc3)n[nH]c2=S)c(C)c1	0%	12%	?	2%	3	-8%	.	.
O=C(O)c1ccc(NS(=O)(=O)c2ccc3c(c2)C2C=CCC2C(c2ccccc2F)N3)cc1 (stereo not given)	-8%	?	10µM*	10µM*	-1	?	?	?
CCOc1cc(/C=N/N=C2/NC(=O)C(CC(=O)O)S2)ccc1OCc1ccc(Cl)cc1 (stereo not given)	0%	-16%	-24%	3%	0	?	16µM*	32µM*
CC1(C)CC(=O)C(CSC(=O)c2ccccc2)C(=O)C1	.	.	.	.	0	9.5µM*	5.6µM*	14µM*
N#Cc1c(NC(=O)CCC(=O)O)sc2c1CCCCC2	-7%	0%	45µM*	20µM*	0	27µM*	?	?
O=C(/C=C/c1ccccc1)NC(=S)Nc1ccc(N2CCOCC2)c(Cl)c1	2%	7%	-6%	20%	-2	-2%	.	.
CCc1cccc(C)c1NC(=O)c1cnn(-c2ccc(OC)cc2)c1C1CCN(C(=O)OC(C)(C)C)CC1	.	8%	-27%[59 µM]	.	.	.	.	.
COc1ccc(N2C3=C(CC4=C2CCCC4=O)C(=O)CCC3)cc1	-5%	-22%	?	-2%	0	21µM*	-7%	-23%
COC(=O)c1sccc1NC(=O)Nc1ccc(F)cc1	-2%	40%	35%	6%	0	4%	?	-4%
C/C(CCN1CCCc2nc(C)c(C)cc21)=N\O[C@@H](C)c1cc(-c2c(C)cc(C)cc2C)no1	.	.	.	-7%	.	.	.	.
CCc1ccc(NC(=O)c2ccc3c(c2)N(Cc2ccc(C)cc2)CCS3)cc1	.	-12%	-49%[59 µM]	.	.	.	.	.
Cc1nc(N2CCN(Cc3ccc4c(c3)OCO4)CC2)[nH]c(=O)c1C	1%	-14%	18%	10%	3	-1%	.	.
C=C1C(=O)C23CCC4C(C)(C(=O)OC)CCCC4(C)C2CCC1(O)C3 (stereo not given)	.	?	.	.	-3	?	10µM*	14µM*

Screens: PubChem, National Center for Advancing Translational Sciences (NCATS)
